# Counter-ions that a name gives are not always drawn. A number with no mark means an inactive call.
# Experiments:
# Settings in all cases: 20 µM
# [1] = system: Salmonella enterica typhimurium; test: growth AUC normalised to DMSO control (fraction of control); higher = less growth inhibition, active = hit call of the paper
# In short: (§1)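 After two anaerobic passages, pathogens were added at a starting OD578 of 0.01 to pre-reduced mGAM plates holding compound at 20 μM with 1% DMSO; hemin and NAD were supplemented for Haemophilus parainfluenzae. Sealed with breathable membranes, plates were read at OD578 hourly for 24 h, in three biological replicates. The trapezoidal rule, applied up to the exponential-to-stationary transition, gave the growth-curve AUC, which was normalised to DMSO controls on the same plate.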
# Shigella flexneri = test: as above
# In short: as §1
# Vibrio cholerae = test: as above
# In short: as §1
# [2] = system: Yersinia pseudotuberculosis; test: as above
# In short: as §1
# P. vulgatus RND KO = test: growth AUC normalised to DMSO control (median) (fraction of control); higher = less growth inhibition, active = hit call of the paper
# In short: (§2)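 After two overnight anaerobic passages, strains were inoculated at OD578 0.01 into mGAM in 96-well plates containing approved-drug library compounds at 20 μM and 1% DMSO. Growth was followed by reading OD578 hourly for 24 h within an anaerobic incubator. Area under the curve, taken by the trapezoidal rule up to the start of stationary phase, was normalised to same-plate vehicle wells, and the median of three biological replicates is listed.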
# P. vulgatus WT = test: as above
# In short: as §2
# [3] = system: S. enterica typhimurium WT; test: as above
# In short: as §2
# [4] = system: S. enterica typhimurium tolC KO; test: as above
# In short: as §2
# 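Wherever growth AUC normalised to DMSO control (median) is given: active when median AUC fell below 0.1.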
Compound,growth AUC normalised to DMSO control [1],growth AUC normalised to DMSO control (Shigella flexneri),growth AUC normalised to DMSO control (Vibrio cholerae),growth AUC normalised to DMSO control [2],growth AUC normalised to DMSO control (P. vulgatus RND KO),growth AUC normalised to DMSO control (P. vulgatus WT),growth AUC normalised to DMSO control [3],growth AUC normalised to DMSO control [4]
C[C@H](CCC(=O)O)[C@H]1CC[C@H]2[C@@H]3CC[C@@H]4C[C@H](O)CC[C@]4(C)[C@H]3CC[C@]12C [Lithocholic acid],1.01,1.02,1.04,1.02,1.01,1.03,1,0.995
Cc1nnc(NS(=O)(=O)c2ccc(N)cc2)s1 [Sulfamethizole],0.985,0.98,0.978,1.01,1,1,0.978,0.984
Cc1cc(NC(=O)C2=C(O)c3ccccc3S(=O)(=O)N2C)no1 [Isoxicam],0.982,0.974,0.901,0.984,0.979,0.975,0.991,0.993
CCN(CC)CCOC(=O)C1(c2ccc([N+](=O)[O-])cc2)CCCC1 [Nitrocaramiphen hydrochloride],0.993,0.993,0.974,0.996,1.03,1.05,1,1
COc1ccc(C(Cl)=C(c2ccc(OC)cc2)c2ccc(OC)cc2)cc1 [Chlorotrianisene],0.994,0.944,0.983,1.01,0.96,0.928,0.978,0.993
Cc1noc(NS(=O)(=O)c2ccc(N)cc2)c1C [Sulfisoxazole],0.995,1,1.03,0.971,1,1.05,0.997,0.98
c1cnc(N2CCN(Cc3ccc4c(c3)OCO4)CC2)nc1 [Piribedil],1,1.03,0.999,1.01,1.07,1.09,0.984,1
CC[C@H]1OC(=O)[C@H](C)[C@@H](O[C@H]2C[C@@](C)(OC)[C@@H](O)[C@H](C)O2)[C@H](C)[C@@H](O[C@@H]2O[C@H](C)C[C@H](N(C)C)[C@H]2O)[C@](C)(O)C[C@@H](C)[C@@H]2N[C@@H](COCCOC)O[C@H]([C@H]2C)[C@]1(C)O [Dirithromycin],0.879 (active),0.915,0.154 (active),1,0.0107 (active),0.0116 (active),0.862,0.00235 (active)
O=C(CCCN1CCC(O)(c2ccc(Br)cc2)CC1)c1ccc(F)cc1 [Bromperidol],1.02,0.984,0.999,0.997,0.999,1.01,0.998,0.974
C[C@@H](O)[C@H]1C(=O)N2C(C(=O)O)=C(S[C@@H]3CN[C@H](C(=O)N(C)C)C3)[C@H](C)[C@H]12 [Meropenem],0.00502 (active),0.0408 (active),0.844,0.0586 (active),0.0122 (active),0.0155 (active),0.00861 (active),0.00577 (active)
CC(NCCc1ccc(O)cc1)C(O)c1ccc(O)cc1 (stereo not given) [Ritodrine hydrochloride],1.01,1.02,0.999,1,1,1.01,1,0.997
C#C[C@]1(OC(C)=O)CC[C@H]2[C@@H]3CCC4=CC(=NO)CC[C@@H]4[C@H]3CC[C@@]21CC (mixture of isomers) [Norgestimate],0.995,0.971,0.984,0.988,0.836,0.88,0.999,0.955
Cc1nc2ccccn2c(=O)c1CCN1CCC(C(=O)c2ccc(F)cc2)CC1 [Pirenperone],1.02,1.03,1.01,1,1.03,1.04,1.01,0.986
CCCCCCCN(CC)CCCC(O)c1ccc(NS(C)(=O)=O)cc1 (stereo not given) [Ibutilide fumarate],0.991,0.961,0.964,0.989,1.01,0.991,0.996,1.01
O=c1[nH]c(=O)n([C@H]2C[C@H](O)[C@@H](CO)O2)cc1F [Floxuridine],0.713 (active),0.729 (active),0.695 (active),0.44 (active),0.0504 (active),0.0573 (active),0.815,0.791
Cc1[nH]c(=O)c(C#N)cc1-c1ccncc1 [Milrinone],0.949,0.999,0.968,0.989,0.988,0.995,0.987,0.936
NNCCc1ccccc1 [Phenelzine sulfate],1.03,1.05,1.03,1.02,1.1,1.16,0.994,0.955
CCN(CCCCOC(=O)c1ccc(OC)c(OC)c1)C(C)Cc1ccc(OC)cc1 (stereo not given) [Mebeverine hydrochloride],1.01,1.03,1.02,1.01,1.01,1.01,1,0.934
CCOc1ccc(Cc2nccc3cc(OCC)c(OCC)cc23)cc1OCC [Ethaverine hydrochloride],1.01,1.04,1,1.01,1,0.998,1,0.969
CNC(C)CCC=C(C)C (stereo not given) [Isometheptene mucate],0.988,0.995,1.01,1,1.01,1.02,1.01,1
CCC[C@@H]1C[C@@H](C(=O)N[C@@H]([C@H]2O[C@H](SC)[C@H](O)[C@@H](O)[C@H]2O)[C@@H](C)O)N(C)C1 [Lincomycin hydrochloride],0.904 (active),0.956,0.956,0.994,0.0196 (active),0.0159 (active),0.956,0.866
N[C@@H](C(=O)N[C@@H]1C(=O)N2C(C(=O)O)=C(Cl)CS[C@H]12)c1ccccc1 [Cefaclor hydrate],0.492 (active),0.153 (active),1.03,0.209 (active),1.04,1.05,1.07,1.01
COc1ccc(CN(CCN(C)C)c2ccccn2)cc1 [Pyrilamine maleate],0.974,0.995,0.969,1.01,0.986,0.979,0.993,0.987
CN(C(=O)CN(CCO)CC(=O)N(C)C(C)(C)Cc1ccccc1)C(C)(C)Cc1ccccc1 [Oxethazaine],0.974,1.01,0.99,0.995,0.688,0.646,1.01,0.966
"CCN(CC)CCOc1ccc(C(=C(Cl)c2ccccc2)c2ccccc2)cc1 [(Z,E) Clomiphene citrate]",1.02,1.02,1.01,1.02,0.902,0.964,1.01,0.983
CN1CCC(OC(c2ccccc2)c2ccccc2)CC1 [Diphenylpyraline hydrochloride],0.988,0.996,0.962,0.987,0.994,1,0.987,0.983
CCCN(CCC)C(=O)C(CCC(=O)O)NC(=O)c1ccccc1 (stereo not given) [Proglumide],1.01,1.04,1.05,1.02,1.02,1.06,1,0.99
CCN1C(=O)NC(c2ccccc2)C1=O (stereo not given) [Ethotoin],0.995,0.99,0.996,0.992,1,0.993,0.987,1
Clc1ccc(C(Cn2ccnc2)OCc2ccsc2Cl)c(Cl)c1 (stereo not given) [Tioconazole],0.986,0.984,0.909,1.07,0.932,0.929,1,0.903
CC(C)(O/N=C(\C(=O)N[C@@H]1C(=O)N2C(C(=O)[O-])=C(C[n+]3ccccc3)CS[C@H]12)c1csc(N)n1)C(=O)O [Ceftazidime pentahydrate],0.016 (active),0.0524 (active),0.494 (active),0.186 (active),0.0283 (active),0.0233 (active),0.214,0.0609 (active)
